From PubChem BioAssay
The list is not random: actives were taken first. Their share in the collection is about 21%.
IL1B secr inh: inhibitors of inflammasome signaling (IL-1 beta secretion). THP-1 LPS/ATP IL-1B secretion, AlphaLISA, 16 h; hits give low values. hit rate 4.7% among 360,000. AID 743279. activity change, % at 57.5 µM; in the data active = activity change below about -50%; inconclusive = mostly about -30% to -49%
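THP-1 cells pretreated 1 hr with compounds (up to 57.5 uM final), then stimulated with LPS (250 ng/mL final) plus ATP (1.25 mM final); secreted IL-1B measured by AlphaLISA after 16 hr, decreased signal indicating inhibition.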
VP16 counter: inhibits Gal4-VP16 luciferase reporter, ROR gamma counter-screen. Drosophila S2 Gal4-VP16 UAS-luciferase, luminescence, 20 h. Potency, µM (titrated, usually from 53.6 µM), inactives show at the top dose activity, negative = inhibition, actives largely listed as inhibitors. hit rate 3.5% among 310,000;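 also: Gal4-VP16 expression switched on by copper sulfate through the metallothionein promoter; potency is read from the fitted curve at half-maximal effect; nearly all actives have a fitted effect of over 50% in size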
DT40 TDP1 CPT: growth inhibition of DT40 Tdp1-/-;hTDP1 cells with camptothecin (screen for TDP1 inhibitors); hit rate 12% among 420,000; chicken DT40 Tdp1-/-;hTDP1 cells + 20 nM CPT, ATP luminescence, 48 h; Potency, µM (doses to about 46.2 µM), inactives show at the highest dose activity change, negative = growth inhibition, actives largely listed as inhibitors; also: potency is read from the fitted curve at half-maximal effect; nearly all actives have a fitted effect of over 55% in size
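Cell growth measured by CellTiter-Glo luminescence after a minimum 48 h, 37 C compound exposure with 20 nM CPT in Tdp1-knockout DT40 cells stably expressing hTDP1, seeded 400/well; qHTS titration format.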
RORgamma inh: inhibitors of mouse ROR gamma transcriptional activity. Drosophila S2 Gal4-RORgamma UAS-luciferase reporter, 20 h. P51450. hit rate 5.4% among 310,000. AID 2551. Potency, µM (top dose mostly 53.6 µM), without a hit: at the highest dose activity change, negative = inhibition, hits mostly inhibitors; also: potency is read from the fitted curve at half-maximal effect; nearly all actives have a fitted effect of over 60% in size
Target sequence (P51450 whole entry, looked up, the tested form may be a part): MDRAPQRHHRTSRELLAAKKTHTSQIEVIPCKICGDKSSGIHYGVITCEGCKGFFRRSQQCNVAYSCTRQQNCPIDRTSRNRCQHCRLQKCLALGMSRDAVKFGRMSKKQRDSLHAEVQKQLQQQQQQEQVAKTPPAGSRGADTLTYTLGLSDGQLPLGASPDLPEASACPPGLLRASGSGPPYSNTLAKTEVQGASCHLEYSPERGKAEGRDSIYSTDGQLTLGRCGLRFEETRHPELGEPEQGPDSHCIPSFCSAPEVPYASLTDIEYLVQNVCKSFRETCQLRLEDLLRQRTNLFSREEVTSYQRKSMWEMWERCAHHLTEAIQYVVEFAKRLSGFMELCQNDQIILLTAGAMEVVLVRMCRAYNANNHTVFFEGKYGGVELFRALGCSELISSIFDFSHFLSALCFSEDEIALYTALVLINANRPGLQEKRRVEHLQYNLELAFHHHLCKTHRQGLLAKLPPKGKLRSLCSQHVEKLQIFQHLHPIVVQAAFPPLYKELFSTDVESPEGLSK
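ROR gamma transcriptional activity was tracked as Gal4-UAS luciferase output in stably transfected Drosophila Schneider cells, with compound added 1 hr before 700 uM copper sulfate induction and a 20 hr ambient-temperature incubation.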
ELG1 repair inh: blocks ELG1-dependent DNA repair in HEK293T cells; HEK293T ELG1-luciferase reporter, luminescence, 16 h; DNA damage induced by 5-fluorouridine; Potency, µM (series often up to 46.1 µM), for the others: at the highest dose activity change, negative = inhibition, hits mostly inhibitors; hit rate 2.3% among 330,000; AID 504467; also: potency is read from the fitted curve at half-maximal effect; nearly all actives have a fitted effect of over 55% in size
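Luminescence from the luciferase reporter, measured 30 min after ONE-Glo reagent at room temperature, was the read-out. Beforehand, 2,000 cells per well were exposed for 16 hr at 37 °C to 5-fluorouridine together with compound or vehicle.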
TDP1 cell noCPT: qHTS for Inhibitors of human tyrosyl-DNA phosphodiesterase 1 (TDP1): qHTS in cells in absence of CPT | DT40 Tdp1-/- hTDP1 cells, no CPT, ATP luminescence, 48 h | hit rate 15% among 420,000 | AID 686978, 2013 | Potency, µM (series often up to 46.2 µM), without a hit: at the top dose activity change, negative = growth inhibition, most hits filed as inhibitors; also: potency is read from the fitted curve at half-maximal effect; nearly all actives have a fitted effect of over 55% in size
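Camptothecin absent (DMSO only). Human TDP1-complemented DT40 knockout cells, 400 cells/well, 37 °C for minimum 48 hr; ATP measured via CellTiter-Glo, 30 min dark incubation, luminescence.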
Starred values were filed as active, the others as inactive; ? = inconclusive; / = no result given; [ ] = remark or other dose. Unless noted, calls follow the shape of the dose curve; as a rule, active = well fitted curve in the direction sought with a large enough effect; inconclusive = small, poorly fitted or top-dose-only effect, or another doubt; inactive = no such curve, though single readings can be large; an effect the other way counts as inactive or inconclusive. % is scaled to controls: 0 for no effect and ±100 for the full control effect.

SMILES	IL1B secr inh	VP16 counter	DT40 TDP1 CPT	RORgamma inh	ELG1 repair inh	TDP1 cell noCPT
Cc1ccc(-c2nnc(N3CCC(C)CC3)c3ccccc23)cc1C	-94.7*	17.8µM*	6.51µM*	20µM*	?	9.2µM*
CCOc1cc(-c2noc(CCC(=O)Nc3cccnc3)n2)ccc1OC	37.6	-11.8%	?	8.8%	20.6µM*	?
COC(=O)NC(c1ccc(F)cc1)C(C(C)=O)C(=O)OC (configuration not stated)	/	-1.7%[10 µM]	/	-9.1%[10 µM]	/	/
CCCC(=O)Nc1cc(-c2cn3cccnc3n2)ccc1OC	-12.0	-4.5%	-6.6%	-9.2%	?	-4.5%
CC(C)(CO)Cc1cc(C(C)(C)C)c(O)c(C(C)(C)C)c1	3.4	?	18.4µM*	?	-14.3%	?
Cc1ccsc1C(=O)OCC(=O)NC1CCCC(C)C1C (configuration not stated)	0.1	/	-15.1%	/	12.4%	-22.0%
O=[N+]([O-])c1nn(-c2cccc(Cl)c2)n(O)c1=NCc1cccnc1	-8.8	?	8.2µM*	33.8%	?	13µM*
COc1ccc(C(=O)COC(=O)C2CCCN2C(=O)C23CC4CC(CC(C4)C2)C3)cc1 (configuration not stated)	1.3	-2.1%	23.1µM*	-0.7%	0.4%	-24.3%
CCN1CCN(Cc2ccc(NC(=O)c3ccc(C)c(NC(=O)c4cccc5[nH]ccc45)c3)cc2C(F)(F)F)CC1	-98.1*	-13.3%	11.6µM*	6.31µM*	?	13µM*
CC(C)(C)c1ccc(OC2C(O)COC2/C=C/C#Cc2ccccc2)cc1 (configuration not stated)	/	14.8%[10 µM]	/	12.5%[10 µM]	/	/
CC(=O)OCC1OC(n2cnc3c(=O)[nH]cnc32)C(OC(C)=O)C1OC(C)=O (configuration not stated)	/	-8.6%	0.9%	-8.7%	/	8.0%
CC(C)(C)S(=O)N1Cc2cc(CO)cc(-c3ccccc3)c2[C@@H]1CCO (some centres not stated)	-5.3	/	?	/	/	?
CCOCCCNC(=O)c1cnc2sc(N3CCCCCC3)nn2c1=O	/	/	1.8%	/	/	-18.3%
N#C/C(C(=O)N1CCCCC1)=C1/N=C(N)c2ccccc21	-5.4	-0.6%	3.6%	?	?	2.8%
O=C(O)/C=C/C(=O)Nc1cccc(C(F)(F)F)c1	-13.0	-4.2%	0.5%	-16.3%	5.2%	-6.2%
O=C(CCl)c1ccc2c(c1)CCCC2	/	/	0.891µM*	/	/	0.794µM*
CCc1nc2ccc(C(=O)N3CCN(c4cc(C)ccc4C)CC3)cc2nc1CC	16.4	-3.1%	?	12.5%	?	?
CCOC(=O)CSC1=NC(=O)/C(=C\c2ccc(Cl)cc2)S1	?	12.6µM*	4.61µM*	-25.9%	22.3%	7.31µM*
O=C(Nc1ccc2ccccc2c1)c1onc2c1CCCC2	-4.2	?	1.1%	14.1µM*	?	?
O=C(NCc1ccc(F)cc1)c1c2c(nc3ccccc13)CCC2	12.4	-5.5%	?	10.8%	?	?
c1ccc2c(-c3cnc4cccnn34)cncc2c1	-19.1	/	?	/	/	-28.1%
Cc1ccc(C)c(NC(=O)Cn2cnc3nc4c(cc3c2=O)CCCC4)c1	/	/	-29.4%	/	/	?
CCOc1ccccc1CNC(=O)C1CCN(S(=O)(=O)c2c(C)noc2/C=C/c2ccc(C)cc2)CC1	/	/	?	/	/	-27.7%
COc1ccc2c(c1)CCC/C2=N\NC(=O)c1ccoc1C	-10.6	?	-5.3%	39.8µM*	?	-15.6%
COc1ccc(OCc2cc(C(=O)NCCN3CCCc4ccccc43)no2)c(Cl)c1	-3.4	6.2%	14.6µM*	?	?	18.4µM*
SMILES	IL1B secr inh	VP16 counter	DT40 TDP1 CPT	RORgamma inh	ELG1 repair inh	TDP1 cell noCPT
O=C(NN1C(=O)NC2(CCCCC2)C1=O)c1cccs1	0.0	/	-17.6%	/	13.4%	-19.6%
Cc1nn(-c2ccccc2)c(Cl)c1C(=O)NNC(=O)c1ccccc1O	110.7	/	?	/	?	13µM*
COC(=O)[C@@]12C[C@@H](CC(=O)NCc3cccc4ccccc34)C(=O)N(CCc3ccc(OC)c(OC)c3)C1=CCC(C)(C)C2	-15.4	/	?	/	/	?
Cc1cccc(-c2cc(C(=O)Nc3ccc4c(c3)OCCO4)c3ccccc3n2)c1	-19.9	5.1%	29.1µM*	17.9%	?	13µM*
CCc1ccc2c(c1)C(c1ccc([N+](=O)[O-])cc1)=NNC(c1ccc(F)cc1)=N2	-53.1*	?	20.6µM*	-4.6%	1.0%	?
CC(=NNC(=O)c1ccncc1)c1ccc2ccccc2c1O	84.2	/	4.11µM*	/	/	4.61µM*
COc1cc(CC(=O)OCC(=O)c2ccc3c(c2)OCCO3)cc(OC)c1OC	59.8	-2.1%	1.3µM*	6.8%	12.1%	1.3µM*
CO[C@H]1COC(=O)C/C=C\[C@@H](C)COC(=O)[C@H]2CCCN2C(=O)C/C=C\[C@H]1C	/	5.2%[10 µM]	/	-28.7%[10 µM]	/	/
CCCNC(=S)Nc1cccc(C(F)(F)F)c1	4.4	?	-5.8%	10µM*	-11.9%	-17.0%
COc1ccc(NC(=O)c2c([N+](=O)[O-])c(C(C)(C)C)nn2C)cc1	-54.4*	5.6%	?	25.2%	?	?
COc1ccc2oc(C(=O)OCC(=O)N3CCN(c4ccccc4)CC3)c(C)c2c1	12.1	/	-19.8%	/	-3.2%	?
CNc1ccc(Br)cc(C(=O)/C=C/c2ccc(Cl)cc2Cl)c1=O	-91.1*	-29.2%	4.61µM*	?	?	18.4µM*
CCOC(=O)N1CCc2c(sc3c2c(=O)n(Cc2ccccc2)c(=O)n3Cc2ccc(C)cc2)C1	1.4	4.3%	?	16.1%	1.2%	?
